Data as given in PubChem BioAssay AID2685 (National Center for Advancing Translational Sciences (NCATS), 2010).
The whole screen tested about 320,000 compounds, of which about 2,100 (0.66%) were called active. Another 53% or so got no clear call; they are omitted. Calls come from the whole dose curve; as a rule, active = well fitted inhibition curve with a large enough effect in the signal ratio, with a control signal flat (not every such curve was filed as active); inconclusive = small, poorly fitted or top-dose-only effect, or effect the other way, or a change in a side signal; inactive = flat fitted curve, though single readings scatter; the % refers to the signal ratio. The sample as a whole holds a higher share of actives than the screen did.

experiment: qHTS Assay for Lipid Storage Modulators in Drosophila S3 Cells; conditions: BODIPY lipid droplet fluorescence, 18-24 h, cells fed with added oleic acid; cell number change: measured here: cell count max response; series mostly up to 46.1 µM; lipid storage change, negative = inhibition: at the top concentration;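 for cell number change: cells counted by Cell Tracker Red CMTPX staining in the red channel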; for lipid storage change, negative = inhibition: % is set by controls: 0 for no effect and ±100 for the full control effect
Method in brief: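 Drosophila S3 cells loaded with oleic acid (400 uM, as added) and compounds at several concentrations; lipid droplets imaged by 488-nm laser-scanning cytometry, 500–530 nm intensity and object ratio to cell channel. Percent activity normalized to 20 uM Triacsin C.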
Potency is the fitted concentration of half-maximal effect.

SMILES	lipid storage change, negative = inhibition	cell number change [%]	outcome	Potency
OCc1nc2ccccc2n1CC(O)Cn1ccc2ccccc21 (configuration not stated)	–	–	inactive	–
COc1ccc(-c2nn(CCC#N)cc2C=C(C#N)C#N)cc1	3.12% (inactive)	16.7	–	–
COc1ccc(C(=O)N(CCc2ccccc2)Cc2cccs2)c(OC)c1	–	-11.1	–	13 µM (active)
CC(C)(C)C(=O)Nc1ccc(C(=O)N/N=C/c2ccccc2OC(=O)c2ccc(Cl)cc2)cc1	19.8% (inactive)	-1.11	–	–
Cc1ccc(CS(=O)Cc2ccc(C(=O)N3CCN(c4ccccc4)CC3)o2)cc1 (configuration not stated)	–	–	inactive	–
O=C(c1ccc(-c2ccccc2)cc1)N1CCN(Cc2ccccn2)CC1	4.01% (inactive)	-0.729	–	–
COc1cccc(NC(=O)C2C3C=CC4(O3)C2C(=O)N(CCN2CCCCC2)C4C(=O)NC2CCCCC2C)c1 (configuration not stated)	–	14.4	–	5.8 µM (active)
CCOc1ccc(C(=O)COC(=O)c2nn(CC)c(=O)c3ccccc23)cc1	-1.33% (inactive)	18.9	–	–
COCCNC(=O)c1ccc(CSCc2cccc(Cl)c2)o1	11.7% (inactive)	7.62	–	–
CC1(C(=O)NC2CCCCCC2)CCC(=O)N1Cc1ccc2c(c1)OCO2 (configuration not stated)	–	-18.4	inactive	–
CCOC(=O)N1CCC(NCCNC(=O)c2ccco2)CC1	-7.46% (inactive)	-0.499	–	–
O=C(Nc1nc(-c2ccccn2)cs1)c1ccco1	–	-10.5	inactive	–
CCOC(=O)C1=C(COC(=O)c2cc(OC)c(OC)c(OC)c2)NC(=O)NC1C (configuration not stated)	4.7% (inactive)	-11.6	–	–
CC(=O)C(Sc1ccc2nnc(-c3ccncc3)n2n1)C(C)=O	–	11	inactive	–
COc1ccc(CN(CC(=O)NCc2ccc(F)cc2)C(=O)CCC(=O)Nc2cc(C)ccn2)cc1	–	6.52	–	23.1 µM (active)
Cc1cc(C)cc(-c2nnc(SCC(=O)NC3CC3)o2)c1	18.4% (inactive)	9.78	–	–
O=C(CSC1=NCCS1)N1CCN(c2ccc(Cl)cc2)CC1	-5.89% (inactive)	1.49	–	–
COc1cc2c(cc1OC)CN(C(=S)Nc1ccc(C)cc1C)CC2	-12.4% (inactive)	-5.84	–	–
O=C(CNC(=O)c1ccco1)OCC(=O)c1ccc(Cl)cc1	–	3.11	inactive	–
COc1cccc(NC(=O)C2C3C=CC4(O3)C2C(=O)N(CCCN2CCCC(C)C2)C4C(=O)NC2CCCCC2C)c1 (configuration not stated)	–	-4.5	inactive	–
O=C1/C(=N\S(=O)(=O)c2cccs2)C([n+]2ccccc2)=C([O-])c2ccccc21	–	-19.9	–	20.6 µM (active)
O=C(Cn1nnc(-c2ccc(OCc3ccccc3F)cc2)n1)N1CCOCC1	-1.79% (inactive)	-16.4	–	–
CC(C)C(NC(=O)c1ccco1)C(=O)NCc1ccc(C(=O)O)cc1 (configuration not stated)	–	-31.6	–	6.51 µM (active)
COC(=O)C(C)Sc1n[nH]c(=S)s1 (configuration not stated)	–	12.5	–	18.4 µM (active)
COc1ccc(-c2nnc(SCC(=O)O)n2Cc2ccccc2)cc1	-23% (inactive)	16.6	–	–
CN(NS(=O)(=O)c1ccc(F)cc1)c1ncc(C(F)(F)F)cc1Cl	7.85% (inactive)	-16.4	–	–
CC1CCCCN1C(=O)/C(=C\c1ccccc1)c1ccccc1 (configuration not stated)	-10.3% (inactive)	7.23	–	–
